Experimental data as given in PubChem BioAssay (EPA / NIEHS).
Activity calls are given as the source filed them. The calls were made as follows: active = hit-call score of the fitted dose curve at least 0.9, where 1 is the maximum; inactive = score below 0.9.

Each compound was assayed on Insulin-like growth factor-binding protein 1 (IGFBP1), IGFBP1 (gene 3484) (assay: LTEA_HepaRG_IGFBP1: Life Technologies and Expression Analysis (LTEA) Assay for Insulin-like growth factor-binding protein 1 (IGFBP1) using HepaRG (AID 2283508)). Details: mRNA level, 48 h; actives raise or lower the signal.
Procedure: LTEA_HepaRG is a cell based, multiplexed-readout assay that uses HepaRG, a human liver cell line, with measurements taken at 48 hours after chemical dosing on a 96-well plate.LTEA_HepaRG_IGFBP1 is one of 102 assay component(s) measured in the LTEA HepaRG cell culture assay. It is a marker of Cell proliferation, survival, death.Data from the assay component LTEA_HepaRG_IGFBP1 was analyzed into 1 endpoint. This assay endpoint, LTEA_HepaRG_IGFBP1, was analyzed with bidirectional fitting relative to DMSO as the negative control and baseline of activity. Using a type of inducible reporter, measures of mRNA induction for gain or loss-of-signal activity can be used to understand regulation of transcription factor activity. To generalize the intended target to other relatable targets, this assay endpoint is annotated to the transporter intended target family, where the subfamily is hormone carrier protein.
A total of 1060 chemcials from the ToxCast library were tested in eight-point concentration-response experiments. Cell culture and cytotoxicity assays were conducted at Thermo Fisher Scientific's Custom Services facility (Madison, WI). A single lot of human HepaRG cells (Thermo Fisher Scientific, Frederick, MD) was used for the cell culture experiments. 96-well format collagen type I coated plates of human HepaRG cells were prepared using established methods. Briefly, cryopreserved HepaRG cells were thawed, plated at a density of approximately 100,000 cells/well in HepaRG Thaw, Plate, and General Purpose media (HPRG770, Thermo Fisher Scientific), and incubated for 48 hours. 0.5% DMSO was selected as vehicle control to balance the requisite need of DMSO in HepaRG cultures to maintain differentiation (for example, baseline metabolism, proportions of hepatocytes vs. cholangiocytes), while enabling further hepatic receptor pathway activation (for example, PXR and CAR) in response to chemical exposure. 48 hours after plating, the culture medium was replaced with HepaRG Serum-Free Incudtion Media. Cells were exposed to each test chemical in duplicate and maintained in CO2 incubators for another 48 hours. Chemical plates were thawed to room temperature and 200x concentrations of treatment groups were prepared. 8-point conentration-reponse curves were made with the highest exposure at 100 uM, followed by half-log dilutions, all in 0.5% DMSO. Each test plate contained variouse controls, induction positive controls (1mM phenobarbital), cytotoxicity positive controls ([…] aflatoxin B1), vehicle controls (0.5% DMSO), and total lysis controls (0.5% DMSO). Cell morphology images were taken using an Essen IncuCyte FLR automated microscope, with six 96-well plates imaged in about 24 minutes. Images were captured and exported and JPEG files. Spent culture media was transfered to black-well plates for the LDH assay, and remaining media was sorted at -80 C for later use. Cells were treated with RLT buffer and frozen until shipped for gene expression analysis. Total RNA was isolated from the cell suspension in 75 uL of Buffer RLT (Qiagen, Germantown, MD 20874) by Quintiles/Expression Analysis (Durham, NC) using a custom isolation procedure. Total RNA from each plate well was transferred to a preamplification plate. Fluidigm's 96.96 Dynamic ArrayTM (Fluidigm, Amsterdam, the Netherlands) technology was used for gene expression analyses by quantitative reverse transcription polymerase chain reaction (qRT-PCR, performed by Quintiles/Expression Analysis, Durham, NC)89. Standard TaqManTM Assays (Applied Biosystems/ThermoFisher Scientific, Foster City, CA) were used to assess the expression of 93 genes selected based on their selectivity and sensitivity to important hepatic receptors known to be modulated by environmental chemicals; importance in human hepatocyte functionality; and hepatotoxicity. […]

Row | Structure (SMILES) | outcome | AC50
1 | CC(C)(O)c1cnn2c(-c3ccc(F)c(-c4c(F)cccc4C#N)c3)cnc2n1 | inactive | 
2 | c1ccc2c(c1)oc1ccccc12 | inactive | 
3 | ClC1=C(Cl)[C@]2(Cl)[C@H]3[C@H]([C@@H]4C=C[C@H]3C4)[C@@]1(Cl)C2(Cl)Cl | inactive | 
4 | CN(C)[C@@H]1C(=O)C(C(N)=O)=C(O)[C@@]2(O)C(=O)C3=C(O)c4c(O)cccc4[C@@](C)(O)[C@H]3C[C@@H]12 | inactive | 
5 | Oc1ccc2ccc3cccc4ccc1c2c34 | inactive | 
6 | CCNS(=O)(=O)C(F)(F)C(F)(F)C(F)(F)C(F)(F)C(F)(F)C(F)(F)C(F)(F)C(F)(F)F | inactive | 
7 | CCC12COCN1COC2 | inactive | 
8 | [Cl-].[Cl-].[Hg+2] | inactive | 
9 | Nc1cc(Cl)cc(C(=O)O)c1Cl | inactive | 
10 | Clc1ccc(C(c2ccc(Cl)cc2)C(Cl)Cl)cc1 | inactive | 
11 | CNC(=O)Oc1cccc2c1OC(C)(C)C2 | inactive | 
12 | Cc1cc(N=Nc2ccccc2C)ccc1N |  | 9.92 µM (active)
13 | Clc1ccccc1Cl | inactive | 
14 | OCCOCCO | inactive | 
15 | CN(C)C(=O)Nc1ccc(Cl)cc1 | inactive | 
16 | CCC[CH2][Sn]([Cl])([CH2]CCC)[CH2]CCC |  | 2.29 µM (active)
17 | O=P(OCCCl)(OCCCl)OCCCl | inactive | 
18 | CO[C@@H]1[C@H](OC(=O)NC(=O)CCl)CC[C@]2(CO2)[C@H]1[C@@]1(C)O[C@@H]1CC=C(C)C | inactive | 
19 | CC(C)(OOC(C)(C)c1ccccc1)c1ccccc1 | inactive | 
20 | CN(C)c1ccccc1 | inactive | 

Row | Structure (SMILES) | outcome | AC50
21 | c1ccc(NNc2ccccc2)cc1 | inactive | 
22 | CCCCOC(=O)c1ccccc1C(=O)OCc1ccccc1 | inactive | 
23 | Nc1ccc(Cl)cc1N |  | 16.1 µM (active)
24 | COC(=O)c1ccccc1N | inactive | 
25 | CC(C)(C)C(O)(CCc1ccc(Cl)cc1)Cn1cncn1 (stereo not given) |  | 50 µM (active)
26 | CCOc1cccc(C2(N3CCN(c4ccccc4)CC3)CCC(C)CC2)c1 (stereo not given) | inactive | 
27 | C[C@]12C=CC3=C4CCC(=O)C=C4CC[C@H]3[C@@H]1CC[C@@H]2O | inactive | 
28 | Cn1cc(-c2ccccc2)c(=O)c(-c2cccc(C(F)(F)F)c2)c1 |  | 50 µM (active)
29 | O=[N+]([O-])C(Br)(CO)CO | inactive | 
30 | O=C1CCCO1 | inactive | 
31 | Nc1ccc(Oc2ccc(N)cc2)cc1 | inactive | 
32 | COC(=O)Nc1nc2ccccc2[nH]1 | inactive | 
33 | O=C(Nc1ccccc1)c1ccccc1I |  | 34.8 µM (active)
34 | Nc1ccc(N=Nc2ccccc2)cc1 | inactive | 
35 | Nc1ccc([N+](=O)[O-])cc1 | inactive | 
36 | C1=Cc2cccc3cccc1c23 | inactive | 
37 | CC(C)(C)OOC(C)(C)CCC(C)(C)OOC(C)(C)C | inactive | 
38 | CCCCC(CC)COC(=O)c1ccc(C(=O)OCC(CC)CCCC)c(C(=O)OCC(CC)CCCC)c1 (stereo not given) | inactive | 
39 | c1ccc(C2CO2)cc1 (stereo not given) | inactive | 
40 | Nc1ccc(Cc2ccc(N)cc2)cc1 | inactive | 
